NLRP3 yeast inh – NALP3 inhibition in yeast; Yeast reconstituted NLRP3/ASC/caspase-1, beta-gal luminescence, 24 h; inhibition, % at 10 µM; 330,000 compounds, 0.39% hits; AID 2825;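 active means inhibition of 50% or more; inactive means inhibition below 50%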;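 further: plate controls were induced DMSO wells for no effect and uninduced yeast grown without galactose for full effect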
Rce1 inhib – inhibitors of yeast Ras-converting enzyme; Q03530; yeast membranes, quenched prenylated peptide cleavage fluorescence; calls only; 290,000 compounds, 0.27% hits; AID 2563;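 active means fall in fluorescence gain of 50% or more versus controls, with final raw signal at or below 3038400; inconclusive means same 50% fall but final raw signal above 3038400; inactive means fall in fluorescence gain under 50%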;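 further: plate controls were neutral control wells for no effect and wells lacking membranes for full effect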
Target sequence (Q03530 whole entry, looked up): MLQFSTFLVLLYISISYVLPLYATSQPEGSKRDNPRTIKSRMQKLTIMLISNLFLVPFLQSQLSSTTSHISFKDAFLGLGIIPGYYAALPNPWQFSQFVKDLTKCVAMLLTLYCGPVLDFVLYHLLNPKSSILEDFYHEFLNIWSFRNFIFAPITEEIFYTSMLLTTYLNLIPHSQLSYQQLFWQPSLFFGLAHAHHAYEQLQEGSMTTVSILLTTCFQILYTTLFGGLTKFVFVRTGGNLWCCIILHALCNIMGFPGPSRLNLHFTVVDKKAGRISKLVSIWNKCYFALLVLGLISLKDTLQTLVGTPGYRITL
NALP1 yeast inh – blocks the NALP1 inflammasome reconstituted in yeast. inhibition, % at 10 µM. S. cerevisiae NALP1/ASC/caspase-1 growth, X-gal OD620, 72 h. 280,000 compounds, 0.61% hits; in the data active means inhibition mostly above about 24%, no sharp cut-off; inactive means mostly below about 32%
PERK inh – human PERK inhibition, primary cell-based screen. Q9NZJ5. CHO PERK-DD fusion, SEAP luminescence translation reporter. inhibition, % at 5.6 µM. 220,000 compounds, 0.17% hits;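 active means inhibition above the mean inhibition of all tested compounds plus 3 SD, set separately per screening campaign, cut at about 2.9% in these data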;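 further: PERK kinase domain activated by AP20187 dimerizer at 100 nM; 0% = DMSO with dimerizer and 100% = rapamycin at 8.4 µM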
V-ATPase pH – alters yeast V-ATPase proton transport | 350,000 compounds, 0.37% hits | S. cerevisiae, pHLuorin cytosolic pH fluorescence | response, % at 10 µM; in the data active means response mostly above about 7.3%, no sharp cut-off; inactive means mostly below about 5.4%; further: actives read high
CR mimetic SO – yeast age-related superoxide inhibition as caloric restriction mimetic | AID 2690 | 330,000 compounds, 0.18% hits | S. cerevisiae aged cells, superoxide DHE fluorescence; active compounds read low | superoxide response (% of plate mean), % at 10 µM;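 active means superoxide response under a set limit, about three screen SD below normal, cut at about 65% in these data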;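 further: yeast aged for seven days with compound at 30 °C before DHE staining; 100% = average MFI of all compound-treated wells on the plate with controls excluded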
* = called active by the depositor; i = inactive; ? = inconclusive; · = no result shown; + = active, no number. Rows were chosen to be rich in hits. Some 1.6% of all compounds tested hit in one or more screens of this group.

SMILES	NLRP3 yeast inh	Rce1 inhib	NALP1 yeast inh	PERK inh	V-ATPase pH	CR mimetic SO
CC(=O)c1c(-c2ccccc2)c2cc(Cl)ccc2[nH]c1=O	3	i	30*	0	2	94
CCCc1nn(C)c(C(=O)Nc2cccc(Cl)c2)c1Cl	16	i	28	0	4	103
CCOC(=O)c1c(C)n(C)c2ccc(OC)c([N+](=O)[O-])c12	17	i	22*	-1	4	89
CC(=O)Oc1c(/C=C(\C#N)C(N)=O)[nH]c2ccccc12	·	i	30	2.9*	0	·
CCSc1nnc(NC(=O)c2cc(-c3ccccc3O)n[nH]2)s1	9	i	·	3.8*	15	98
N=c1n(CCN2CCCCC2)c2ccccc2n1CC(O)c1ccc(Cl)c(Cl)c1 (stereo unspecified)	22	i	43*	-1	4	85
CCCN(C(=O)CSc1ccccc1C(=O)O)C1CCS(=O)(=O)C1 (stereo unspecified)	6	·	·	·	15*	111
COc1cc2c(cc1OC)C(C)N(C(=O)CCNC(=O)c1ccccc1)CC2 (stereo unspecified)	0	+	28	·	5	131
COc1ccc(CC(=O)Oc2ccc(C(C)C)cc2)cc1S(=O)(=O)N1CCOCC1	21	i	·	·	25*	105
O=C(Nc1nc2ccc(Cl)cc2s1)c1ccco1	20	i	-7	1	-2	102
O=S(=O)(c1ccccc1Br)N1CCN(c2ncccn2)CC1	42	i	36*	·	-3	104
CCn1cc(S(=O)(=O)CC(=O)Nc2ccc(OC)cc2)c2ccccc21	9	i	15	1	16*	116
CC1(C(=O)N(CC(=O)NC2CCCC2)Cc2ccco2)CC(=O)N=C2C=CC=CN21 (stereo unspecified)	0	+	-10	0	1	81
O=C(O)c1ccc(CN(c2ccccn2)S(=O)(=O)c2ccccc2)cc1	1	+	13	0	3	i
O=Nc1c(-c2ccccc2)cc2ccccn12	32	i	38*	-1	9	136
Cc1ccc(CN2C(=O)CCSc3ccc(Cl)cc32)cc1	11	i	36*	0	9	86
CCCCn1c(NCc2ccccn2)nc2ccccc21	2	i	-14	-1	1	82
CNC(=O)C1CN(C(=O)c2nn(Cc3ccccc3)c(=O)c3ccccc23)c2ccccc2O1 (stereo unspecified)	·	·	·	·	0	·
CCOc1cc(S(=O)(=O)NCc2ccccc2)c(OCC)cc1-n1cnnn1	-7	i	·	-1	-1	103
Cc1ccc(-c2nnc(N(C)C(=O)c3cccnc3)s2)cc1	37	i	41*	0	1	103
Cc1ccc(/C=N/NC(=O)c2nnn(-c3nonc3N)c2C(C)C)o1	4	+	18	·	0	93
CSc1ncc(Cl)c(C(=O)Nc2ccccc2[N+](=O)[O-])n1	25	i	6	·	0	102
O=[N+]([O-])c1ccc(OCCOc2ccccc2/C=N/n2cnnc2)cc1	2	i	34*	0	0	101
COc1ccc(S(=O)(=O)NCCc2cn3nc(C)c(C)nc3n2)cc1	-1	i	1	·	2	96
Cc1ccc(S(=O)(=O)N2CCN(S(=O)(=O)N3CCOCC3)CC2)c(C)c1	-2	i	43*	0	7	108
SMILES	NLRP3 yeast inh	Rce1 inhib	NALP1 yeast inh	PERK inh	V-ATPase pH	CR mimetic SO
CC(=O)c1c(O)c2ccccc2n(C)c1=O	35	i	-32	2	2	66
O=C(c1cn(-c2ccccc2)nc1-c1cccs1)N1CCN(c2ccccn2)CC1	5	+	1	-1	2	100
O=C1CC2CCCC(C1)S2=O (stereo unspecified)	·	·	·	·	0	·
CCOC(=O)C1CCCN(C(=O)Nc2c(-c3ccccc3)noc2C)C1 (stereo unspecified)	10	i	36*	0	2	112
COC(=O)/C(=N/Nc1ccc(C)cc1)N1CCCc2ccccc21	-2	i	46	0	1	63*
CCSc1nnc(-c2c[nH]c3ccccc23)o1	29	i	37*	·	-4	97
COc1cccc(-c2nc(C#N)c(N3CCN(C(=O)c4ccco4)CC3)o2)c1	28	+	12	·	-1	99
Oc1ccc(-c2csc(Nc3ncccn3)n2)cc1O	·	i	13	-1	3	·
CCOCc1c(C(=O)Nc2cc(OCC)c(N3CCOCC3)cc2OCC)oc2ccccc12	11	i	36*	1	-2	99
Cc1ccc2nc(Cl)c(C3CC(c4cccs4)=NN3C(=O)CCCC(=O)O)cc2c1 (stereo unspecified)	0	+	49	2	0	118
O=C(CN1CCCC1)Nc1ccc(OC(F)(F)F)cc1	9	i	36	·	0	106
Cc1cc2nc3c(=O)n(CCc4ccccc4)c(=O)[nH]c3nc2cc1N	19	i	·	0	-2	93
CCOC(=O)C1CCCC12Nc1cccc3cccc(c13)N2 (stereo unspecified)	·	·	·	·	-3	·
CCOC(=O)C1=C(C)NC(C)=C(C(=O)OC)C1c1cccc(Cl)c1Cl (stereo unspecified)	8	i	10	-2	2	109
COc1ccccc1NC(=O)C1CCN(c2ncccn2)CC1	17	i	25*	1	3	105
COC(=O)N(C)C[C@H]1OCc2cnnn2CCCC(=O)N([C@@H](C)CO)C[C@H]1C	·	·	·	·	2	·
CCC(C(=O)N1CCN(Cc2ccc3c(c2)OCO3)CC1)n1nnc2ccccc2c1=O (stereo unspecified)	·	·	·	·	1	·
Cc1ccc(OCCN2CCN(CC(O)Cn3c4ccccc4c4ccccc43)CC2)cc1 (stereo unspecified)	33	i	76*	-1	·	88
Cc1ccc(OCC(=O)Nc2sc3c(c2C#N)CC(C)(C)NC3(C)C)cc1	13	i	10	0	13*	86
Cc1ccc(S(=O)(=O)N2CC3(O)CN(C(=O)OC(C)C)N(C(=O)OC(C)C)CC3(OC(=O)NCc3ccccc3)C2)cc1 (stereo unspecified)	·	·	·	·	1	·
COc1cccc(CNc2nc3nc(C)cc(C)n3n2)c1	1	+	3	0	3	102
O=C1CCSc2ccc(Cl)cc2N1Cc1cccc(Cl)c1	6	i	34	0	-7	77
CN1CCN(C2=Cc3ccccc3Sc3cc(F)c(F)cc32)CC1	16	i	13	0	1	73
COc1cc(NS(=O)(=O)c2ccc(C)cc2)c2c(c1N)C(=O)c1ccccc1C2=O	·	·	·	·	-3	·
CC(=O)Nc1ccc(/C=N/Nc2nncc3ccccc23)cc1	·	i	-10	·	-3	104
SMILES	NLRP3 yeast inh	Rce1 inhib	NALP1 yeast inh	PERK inh	V-ATPase pH	CR mimetic SO
Cc1ccc(C(=Cc2ccc([N+](=O)[O-])cc2)C(=O)O)cc1	·	·	·	·	6	·
C=CCn1c(SCC(=O)c2c(N)n(C)c(=O)n(C)c2=O)nnc1-c1ccncc1	4	i	32	1	-2	95
O=C(c1cccc(S(=O)(=O)N2CCOCC2)c1)N1CCN(c2ccc(F)cc2)CC1	11	i	-10	-1	18*	88
CCS(=O)(=O)Nc1ccc(NC(C)=O)cc1	10	i	36*	0	3	103
Cn1c(N)c(C(=O)CSc2nnc(-c3ccccc3F)n2N)c(=O)n(C)c1=O	-20	i	·	1	3	91
Cc1ccc(S(=O)(=O)N/N=C/c2c[nH]c3ccccc23)cc1	5	i	26*	1	2	94
